The structures appear in SMILES notation. Results filed as inconclusive are left out. A call without a number means that no potency is given here. Active and inactive are the calls of the source. The call rests on the fitted dose curve; in most records, active means well fitted cell-killing curve with a large enough effect in the repeat runs; inconclusive means weak or mixed curves; inactive means no such curve, though single readings can be large or run the other way.
Potency means the concentration at half of the fitted maximal effect.

A short description of this test: qHTS assay to identify small molecule antagonists of the peroxisome proliferator-activated receptor delta (PPARd) signaling pathway - cell viability counter screen (AID 743213). Further: nearly all actives have a fitted effect of over 50% in size. The conditions noted are these: PPARd-bla HEK293H viability, CellTiter-Glo luminescence, 17 h; series mostly up to 62 µM. The source says:
U.S. Tox21 Program National Center for Advancing Translational Sciences [NCATS] NIH Chemical Genomics Center [NCGC] U.S. Environmental Protection Agency [EPA] National Institutes of Environmental Health Sciences [NIEHS] National Toxicology Program [NTP] U.S. Food and Drug Administration [FDA] Tox21 Assay Overview: The peroxisome proliferator-activated receptors (PPARs) are lipid-activated transcription factors of the nuclear receptor superfamily with three distinct subtypes namely PPAR alpha, PPAR delta (PPARd) and PPAR gamma. All these subtypes heterodimerizes with Retinoid X receptor (RXR) and have different physiological functions. […] To identify the compounds that inhibit PPAR-delta signaling, GeneBLAzer PPAR delta UAS-bla HEK293H cell line (Invitrogen, Carlsbad, CA, USA) containing a beta-lactamase reporter gene under the control of an Upstream Activator Sequence (UAS) was used to screen the Tox21 compound library. The cytotoxicity of the Tox21 compound library against the PPARd-bla cell line was tested in parallel by measuring the cell viability using CellTiter-Glo assay (Promega, Madison, WI) in the same wells.
Tox21 Assay Protocol Summary: PPARd-bla cells were dispensed at 3000 cells/5uL/well in 1536-well black wall/clear bottom plates using a Multidrop Combi (Thermo Fisher Scientific, Waltham, MA) dispenser. After the assay plates were incubated at 37 C and 5% CO2 for 5 h, 23 nL of compounds dissolved in DMSO, positive controls or DMSO only was transferred to the assay plate by a Pintool station (Kalypsys, San Diego, CA), followed by addition of 1ul L165041 (300 nM, final concentration in the wells). The assay plates were incubated at 37 C for 17 h, and then 1 uL of LiveBLAzerTM B/G FRET substrate was added using a Bioraptr Flying Reagent Dispenser (FRD) workstation (Beckman Coulter, Indianapolis, IN, USA). The assay plates were incubated at room temperature for 2 h and fluorescence intensity was measured by an Envision plate reader (PerkinElmer, Shelton, CT). For cell viability readout that measures cytotoxicity, 3 ul/well of CellTiter-Glo reagent was added into the assay plates using a Bioraptr FRD. After 30 min incubation at room temperature, the luminescence intensity in the plates was measured using a ViewLux plate reader (PerkinElmer).
On the technique in general: qHTS replaces the single test concentration by a dilution series.
Turning to `NNc1nc(-c2ccc(N)cc2)cs1`, the Potency entry is “inactive”.
Regarding `c1ccc(CSCc2ccccc2)cc1`, the Potency entry is “inactive”.
Consider `CC(C)(C)NC(=O)[C@@H]1C[C@@H]2CCCC[C@@H]2CN1C[C@@H](O)[C@H](Cc1ccccc1)NC(=O)[C@H](CC(N)=O)NC(=O)c1ccc2ccccc2n1`, for which the Potency was 44.2 µM (active).
The same measure for `Nc1c2ccccc2nc2ccccc12`: “inactive”; for `O=C(NOCC1CC1)c1ccc(F)c(F)c1Nc1ccc(I)cc1Cl`: “inactive”; for `CCN(C(=O)N(CC)c1ccccc1)c1ccccc1`: “inactive”.
Take `Cc1cccc(S(=O)(=O)O)c1C`: the Potency entry is “inactive”.
On to `Cc1oc(-c2ccccc2)nc1CCC(=O)c1ccc(CC2SC(=O)NC2=O)cc1` (stereo not given), for which the Potency result is “inactive”.
Consider `OCCCCCCCCCCCCBr`, for which the Potency result is “inactive”.
For `Cc1ccc2oc(CN(Cc3ccccc3)C(=O)Nc3c(F)cc(F)cc3F)c(-c3ccc(Cl)cc3)c2c1`, the Potency result was “inactive”.
On to `CCc1cc(Cc2cc(CC)c(N)c(CC)c2)cc(CC)c1N`, for which the Potency is 54.9 µM (active).
Take `CN(C)[C@@H]1C(=O)C(C(N)=O)=C(O)[C@@]2(O)C(=O)C3=C(O)c4c(O)cccc4C[C@H]3C[C@@H]12`: the Potency entry is “inactive”.
Consider `Cc1c(C)c2c(c(C)c1O)CCC(C)(COc1ccc(CC3SC(=O)NC3=O)cc1)O2` (stereo not given), for which the Potency entry was “inactive”.
Take `CC(=O)N1CCN(c2ccc(OC[C@H]3CO[C@](Cn4ccnc4)(c4ccc(Cl)cc4Cl)O3)cc2)CC1`: the Potency was 27.5 µM (active).
For `CC(C)(C)CC(C)(C)c1ccc(OCCOCC[N+](C)(C)Cc2ccccc2)cc1`, the Potency is 17.4 µM (active).
Take `COc1ccc(C(=O)/C(Br)=C\C(=O)O)cc1`: the Potency entry was “inactive”.
With `CCCCCCCCn1sc(Cl)c(Cl)c1=O`, the Potency is 3.89 µM (active).
For `CCCC1O[C@@H]2C[C@H]3[C@@H]4CCC5=CC(=O)C=C[C@]5(C)[C@H]4[C@@H](O)C[C@]3(C)[C@]2(C(=O)CO)O1` (stereo not given in full), the Potency entry was “inactive”.
The figure for `CCN(Cc1cccnc1)C(=O)c1cccc(Cl)c1[C@]1(C)C(=O)N(Cc2ccc(OC)cc2OC)c2ccc(Cl)cc21` is 5.13 µM (active).
Consider `CCCCCCCC/C=C\CCCCCCCCOCCO`, for which the Potency is 25.4 µM (active).
In the case of `O=Cc1cc(O)ccc1Br`, the Potency entry was “inactive”.
With `Cc1cc(O)c2ccccc2c1O`, the Potency is 10.6 µM (active).
Consider `NC(=O)N1C(=O)C(C(=O)c2cc(Cl)cs2)c2cc(F)c(Cl)cc21` (stereo not given), for which the Potency is 15.5 µM (active).
For the compound `C[n+]1cc2c3c(ccc2c2ccc4cc5c(cc4c21)OCO5)OCO3`, the Potency was 1.84 µM (active).
Consider `Cc1ccc(O)c2ncccc12`, for which the Potency was 1.19 µM (active).
For `CCCCCCCCCCn1cc[n+](CCCCCCCCCC)c1C`, the Potency is 13.8 µM (active).
On to `CCCCCCCC/C=C/CCCCCCCC1=NCCN1CCO`, for which the Potency was 49 µM (active).
As to `O=c1[nH]sc2ccccc12`, the Potency is 17.4 µM (active).
Regarding `CCCCCCCCCCC=O`, the Potency entry is “inactive”.
The same measure for `ON=C1CCCC1`: “inactive”; for `CCCC(C)c1ccccc1O` (stereo not given): “inactive”; for `OC1(c2ccc(Cl)c(C(F)(F)F)c2)CCN(CCCC(c2ccc(F)cc2)c2ccc(F)cc2)CC1`: 11.9 µM (active).
`NC(=O)CC[C@@H]1NC(=O)[C@H](Cc2ccccc2)NC(=O)[C@H](Cc2ccc(O)cc2)NC(=O)CCSSC[C@@H](C(=O)N2CCC[C@H]2C(=O)N[C@@H](CCCN=C(N)N)C(=O)NCC(N)=O)NC(=O)[C@H](CC(N)=O)NC1=O`: the Potency entry is “inactive”.
For the compound `CCc1cc(SCc2sc(-c3ccc(C(F)(F)F)cc3)nc2CN2CCN(c3ccc(OC)cc3)CC2)ccc1OCC(=O)O`, the Potency is 5.49 µM (active).
For the compound `c1cc(C(c2ccc(OCC3CO3)cc2)c2ccc(OCC3CO3)cc2)ccc1OCC1CO1` (stereo not given), the Potency result was “inactive”.
Consider `CC(C)(C)C1CCC(CC2=C(O)c3ccccc3C(=O)C2=O)CC1` (stereo not given), for which the Potency result is “inactive”.
The figure for `O=C(Oc1cccc2cccnc12)c1ccccc1` is 4.22 µM (active).
Take `COCCCC/C(=N\OCCN)c1ccc(C(F)(F)F)cc1`: the Potency result is “inactive”.
For the compound `Oc1ccc2c(c1)-c1ccccc1C2`, the Potency entry is “inactive”.
In the case of `CC(C)(C)C(=O)OCOC(=O)[C@@H]1N2C(=O)[C@@H](NC(=O)[C@H](N)c3ccccc3)[C@H]2SC1(C)C`, the Potency entry is “inactive”.
